In all, about 39,000 compounds went through this assay and about 1,500 (3.8%) were called active. Only a selection was taken, and actives are over-represented in it overall.
These compounds were tested on HSkMC (human skeletal muscle cells) (assay: cytotoxicity call (relative viability < 0.9)). Conditions: 10 µM.
`OCc1cn(-c2ccccc2)nn1` was tested, and the cytotoxicity call was “inactive”.
With `C[C@@H]1CN([C@H](C)CO)C(=O)Cc2cc(NS(C)(=O)=O)ccc2O[C@@H]1CN(C)C(=O)Nc1ccc(F)cc1` the cytotoxicity call was “inactive”.
With `CCC(=O)Nc1ccc2c(c1)OC[C@@H](C)N(C(=O)CN1CCOCC1)C[C@H](C)[C@H](OC)CN(C)C2=O` the cytotoxicity call was “inactive”.
In the case of `C[C@H]1CCCCO[C@H](CN(C)Cc2ccc(C(F)(F)F)cc2)[C@@H](C)CN([C@@H](C)CO)C(=O)c2cc(NS(=O)(=O)c3ccc(Cl)cc3)ccc2O1`, the cytotoxicity call was “active”.
With `C[C@@H]1CN([C@@H](C)CO)C(=O)c2cc(NS(C)(=O)=O)ccc2O[C@@H](C)CCCCO[C@@H]1CN(C)S(=O)(=O)c1cccs1` the cytotoxicity call was “inactive”.
In the case of `C[C@@H]1CCCCO[C@H](CN(C)Cc2ccc(C(=O)O)cc2)[C@H](C)CN([C@@H](C)CO)C(=O)c2cc(NS(=O)(=O)c3ccc(F)cc3)ccc2O1`, the cytotoxicity call was “inactive”.
`Cc1noc(C)c1S(=O)(=O)Nc1cccc2c1O[C@@H](CN(C)S(=O)(=O)c1ccc(Cl)cc1)[C@@H](C)CN([C@H](C)CO)C2=O` was tested, and the cytotoxicity call was “inactive”.
`COc1ccc(CN(C)C[C@H]2OCCCC[C@@H](C)Oc3ccc(NS(=O)(=O)c4ccc(OC)cc4)cc3C(=O)N([C@@H](C)CO)C[C@@H]2C)cc1` was tested, and the cytotoxicity call was “inactive”.
In the case of `COc1ccc(NC(=O)N(C)C[C@@H]2OCCCC[C@@H](C)Oc3ccc(NC(=O)c4ccccc4)cc3C(=O)N([C@@H](C)CO)C[C@H]2C)cc1`, the cytotoxicity call was “inactive”.
For `Cc1ccc(S(=O)(=O)Nc2ccc3c(c2)CC(=O)N([C@@H](C)CO)C[C@H](C)[C@H](CN(C)Cc2ccc(Cl)c(Cl)c2)O3)cc1`, the cytotoxicity call was “active”.
With `C[C@@H]1CN([C@@H](C)CO)C(=O)c2cc(NC(=O)Nc3ccc(C(F)(F)F)cc3)ccc2O[C@@H]1CN(C)Cc1ccccc1` the cytotoxicity call was “active”.
For `C[C@@H]1CCCCO[C@@H](CN(C)C(=O)Nc2ccccc2)[C@H](C)CN([C@H](C)CO)C(=O)c2cc(NC(=O)CCC(F)(F)F)ccc2O1`, the cytotoxicity call was “inactive”.
In the case of `C[C@H]1CN([C@@H](C)CO)C(=O)Cc2cc(NC(=O)C3CCCCC3)ccc2O[C@@H]1CN(C)Cc1ccc(Cl)c(Cl)c1`, the cytotoxicity call was “inactive”.
`C[C@@H]1CCCCO[C@H](CN(C)C(=O)c2ccccc2)[C@H](C)CN([C@H](C)CO)C(=O)c2cc(NS(=O)(=O)c3ccc(Cl)cc3)ccc2O1` was tested, and the cytotoxicity call was “inactive”.
With `Cc1noc(C)c1S(=O)(=O)N(C)C[C@@H]1OCCCC[C@@H](C)Oc2ccc(NS(C)(=O)=O)cc2C(=O)N([C@@H](C)CO)C[C@@H]1C` the cytotoxicity call was “inactive”.
With `C[C@@H]1CCCCO[C@@H](CN(C)Cc2ccc(Cl)c(Cl)c2)[C@H](C)CN([C@H](C)CO)C(=O)c2cc(NC(=O)c3ccccc3)ccc2O1` the cytotoxicity call was “active”.
For `C[C@H]1CCCCO[C@@H](CN(C)C(=O)Nc2cccc3ccccc23)[C@@H](C)CN([C@@H](C)CO)C(=O)c2cc(NS(=O)(=O)c3cccs3)ccc2O1`, the cytotoxicity call was “inactive”.
In the case of `COc1ccc(NC(=O)Nc2ccc3c(c2)CC(=O)N([C@H](C)CO)C[C@@H](C)[C@H](CN(C)C(=O)Nc2cccc4ccccc24)O3)cc1`, the cytotoxicity call was “inactive”.
With `CC(C)NC(=O)Nc1ccc2c(c1)CC(=O)N([C@H](C)CO)C[C@H](C)[C@@H](CN(C)S(=O)(=O)c1ccc(Cl)cc1)O2` the cytotoxicity call was “inactive”.
For `COc1ccc(S(=O)(=O)N(C)C[C@@H]2Oc3ccc(NS(=O)(=O)c4ccc(F)cc4)cc3C(=O)N([C@@H](C)CO)C[C@@H]2C)cc1`, the cytotoxicity call was “inactive”.
In the case of `C[C@H](CO)N1C[C@H](C)[C@H](CN(C)Cc2ccc(C(=O)O)cc2)Oc2ccc(NC(=O)CCN3CCOCC3)cc2C1=O`, the cytotoxicity call was “inactive”.
In the case of `COC(=O)C[C@H]1CC[C@@H]2[C@H](COC[C@@H](O)CN2S(=O)(=O)c2ccc(F)cc2)O1`, the cytotoxicity call was “inactive”.
`O=C1CNC(=O)N1C1CCNCC1` was tested, and the cytotoxicity call was “inactive”.
With `Cc1noc(C)c1S(=O)(=O)Nc1cccc2c1O[C@H](CN(C)CC1CC1)[C@H](C)CN([C@H](C)CO)C2=O` the cytotoxicity call was “inactive”.
`COc1ccc(NC(=O)Nc2ccc3c(c2)C(=O)N([C@H](C)CO)C[C@H](C)[C@H](CN(C)S(=O)(=O)c2cn(C)cn2)O3)cc1` was tested, and the cytotoxicity call was “inactive”.
With `COc1ccc(NC(=O)Nc2ccc3c(c2)C(=O)N([C@@H](C)CO)C[C@H](C)[C@H](CN(C)Cc2ccc(Cl)c(Cl)c2)OCCCC[C@@H](C)O3)cc1` the cytotoxicity call was “inactive”.
For `C[C@@H]1CN([C@H](C)CO)C(=O)Cc2cc(NS(C)(=O)=O)ccc2O[C@H]1CN(C)S(=O)(=O)c1cccs1`, the cytotoxicity call was “inactive”.
For `COc1ccc(NC(=O)Nc2cccc3c2O[C@@H](CN(C)S(C)(=O)=O)[C@@H](C)CN([C@H](C)CO)C3=O)cc1`, the cytotoxicity call was “inactive”.
`COc1ccc2c3c([nH]c2c1)[C@H](CO)N(C[C@]13CCN(CC1)CC1CCCC1)C(=O)CN1CCOCC1` was tested, and the cytotoxicity call was “inactive”.
For `C[C@H](CO)N1C[C@H](C)[C@H](CN(C)Cc2ccc(Oc3ccccc3)cc2)Oc2ccc(NS(=O)(=O)c3ccccc3)cc2CC1=O`, the cytotoxicity call was “inactive”.
For `COc1ccc2[nH]c3c(-c4cccc5ccccc45)nccc3c2c1`, the cytotoxicity call was “active”.
With `C=CCC[C@@H](Cc1ccc(F)cc1)C(=O)OC[C@H](Cc1c[nH]c2ccccc12)NC(=O)[C@@H](CC=C)CC(=O)N[C@@H](CO)Cc1ccccc1` the cytotoxicity call was “inactive”.
For `Cc1noc(C)c1NC(=O)Nc1ccc2c(c1)C(=O)N([C@@H](C)CO)C[C@H](C)[C@@H](CN(C)C(=O)c1ccccc1)OCCCC[C@@H](C)O2`, the cytotoxicity call was “inactive”.

— the antibiotic and cytotoxicity screens of Wong et al. (2023)
